NPC1 prom act: qHTS Assay for NPC1 Promoter Activators. hit rate 2.4% among 320,000. AID 485313, 2010. Huh7 NPC1 promoter luciferase reporter, 24 h. Potency, µM (top dose mostly 9.22 µM), inactives show at the top dose activation, most hits filed as activators; further: % of control where 0% means no effect; nearly all actives have a fitted effect of over 60% in size
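Luminescence from an NPC1 promoter-driven luciferase reporter in stably transfected Huh7 cells was measured after 24 h compound treatment at 37 °C, followed by 10 min ambient incubation with luciferase detection reagent.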
FLuc modulator: qHTS profiling assay for firefly luciferase inhibitor/activator using purifed enzyme and Km concentrations of substrates (counterscreen for miR-21 project); hit rate 6.9% among 360,000; Potency, µM (series often up to 57.5 µM), for the others: at the top dose activity change, negative = inhibition, hits mostly inhibitors; AID 588342, 2011; Luciferin 4-monooxygenase (Photinus pyralis), P08659; purified FLuc, Km substrates, luminescence inhibition;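 further: plate controls were vehicle for no effect and reference inhibitor for full effect; nearly all actives have a fitted effect of over 55% in size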
Target sequence (P08659 whole entry, looked up): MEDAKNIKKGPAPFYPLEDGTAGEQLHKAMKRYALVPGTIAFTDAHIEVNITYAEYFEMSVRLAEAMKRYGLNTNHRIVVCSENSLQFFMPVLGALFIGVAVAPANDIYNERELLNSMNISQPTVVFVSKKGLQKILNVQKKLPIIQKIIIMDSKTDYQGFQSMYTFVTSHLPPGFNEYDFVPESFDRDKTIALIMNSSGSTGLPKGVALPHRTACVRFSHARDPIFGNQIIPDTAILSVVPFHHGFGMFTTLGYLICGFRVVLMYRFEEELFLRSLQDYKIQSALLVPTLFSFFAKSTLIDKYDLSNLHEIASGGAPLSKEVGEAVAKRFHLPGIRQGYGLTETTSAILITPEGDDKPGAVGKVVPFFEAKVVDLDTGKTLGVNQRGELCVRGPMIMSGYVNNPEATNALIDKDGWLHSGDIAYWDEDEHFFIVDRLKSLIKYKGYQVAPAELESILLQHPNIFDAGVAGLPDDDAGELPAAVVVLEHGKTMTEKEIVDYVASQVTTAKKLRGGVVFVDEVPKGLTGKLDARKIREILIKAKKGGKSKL
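Purified P. pyralis luciferase, 10 nM final, with Km-level 10 uM D-luciferin and 10 uM ATP in 50 mM Tris acetate pH 7.5, 10 mM Mg acetate, 0.01% Tween-20, 0.05% BSA; 6-point qHTS titration about 60 µM downward; luminescence read.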
ELG1 genotoxic: qHTS screen for small molecules that induce genotoxicity in human embryonic kidney (HEK293T) cells expressing luciferase-tagged ELG1; HEK293T ELG1-luciferase reporter, luminescence, 16 h; Potency, µM (top dose mostly 46 µM), inactives show at the highest dose activity change, positive = activation, most hits filed as activators; hit rate 1.3% among 330,000; AID 504466, 2011; further: % of control where 0% means no effect; nearly all actives have a fitted effect of over 60% in size
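Cells (2,000/well) expressing the ELG1-luciferase fusion are dosed by pin tool and kept 16 hr at 37 °C, 5% CO2. Signal comes from ONE-Glo luciferase reagent after 30 min at room temperature.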
SMN2 splice enh: qHTS Assay for Enhancers of SMN2 Splice Variant Expression; HEK293 SMN2-luciferase splicing reporter, luminescence, 30-36 h; Potency, µM (series often up to 46.1 µM), for the others: top-dose activity change, positive = activation, hits mostly activators; hit rate 2.8% among 210,000; further: % of control where 0% means no effect; nearly all actives have a fitted effect of over 55% in size
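HEK293 cells carry an SMN2 […]–luciferase reporter in which exon 7 inclusion puts luciferase in frame. Cells were plated 10-12 h before compound addition, then incubated 30-36 h at 37C. ONE-Glo luminescence was read; sodium butyrate at 4.5 mM final served as control.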
Rab9 prom act: qHTS Assay for Rab9 Promoter Activators; Huh7 Rab9 promoter-luciferase reporter, luminescence, 24 h; Potency, µM (top dose mostly 9.22 µM), without a hit: at the highest dose activation, negative = inhibition, actives largely listed as activators; hit rate 2.8% among 320,000; further: % of control where 0% means no effect; nearly all actives have a fitted effect of over 60% in size
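Huh7 cells stably carrying Rab9 promoter–luciferase reporter, plated 1500 cells/well, compound added after 2 h and incubated 24 h at 37 °C; luciferase luminescence then read after 10 min with detection reagent.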
Luc counter: Counterscreen for Luciferase (Kinase-Glo TM) Inhibition; Luciferin 4-monooxygenase (Photuris pensylvanica), Q27757; Kinase-Glo luciferase, ATP luminescence, 8 min; Potency, µM (highest dose often 38.3 µM), for the others: top-dose activity change, negative = inhibition, actives largely listed as inhibitors; hit rate 0.28% among 200,000; AID 1379, 2008; further: on the % scale 0 is the no-effect control and ±100 the full control effect; nearly all actives have a fitted effect of over 60% in size
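Light output from Kinase-Glo luciferase with luciferin and 10 uM ATP in 50 mM imidazole pH 7.2, KCl, MgCl2, Tween 20, BSA; compound pin-delivered, 8-min ambient incubation, then luminescence read.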
Active calls of the source: *; [ ] = another dose, or the depositor's remark. A selection: hits, their analogues and other compounds. The true share with any hit is near 7.5%. The call rests on the fitted dose curve; in most records, active means well fitted curve in the direction sought with a large enough effect; inconclusive means small, poorly fitted or top-dose-only effect, or another doubt; inactive means no such curve, though single readings can be large; an effect the other way counts as inactive or inconclusive. Potency means the concentration at half of the fitted maximal effect.

How did Cc1ccc(Cl)cc1NC(=O)CN1C(=O)C(C)(C)c2cc(S(=O)(=O)N3CCCCC3)ccc21 do in these assays?
FLuc modulator: -4%

How did COc1cc(OC)cc(OC(=O)c2ccc3c(=O)n4c(nc3c2)CCC4)c1 do in these assays?
NPC1 prom act: 3%; FLuc modulator: 15µM*; ELG1 genotoxic: 4%; Rab9 prom act: 0%

What do the screens show for `Cn1c(O)c(N=NC(=O)c2ccccc2O)c2ccccc21`?
NPC1 prom act: 3.5µM*; FLuc modulator: 3µM*; ELG1 genotoxic: 7.3µM*; Rab9 prom act: inconclusive; Luc counter: -20%

What do the screens show for `CCOC(=O)/C(=N/Nc1ccc(C)cc1)S(=O)(=O)c1ccc(Cl)cc1`?
NPC1 prom act: inconclusive; FLuc modulator: 17µM*; ELG1 genotoxic: inconclusive; SMN2 splice enh: 3%; Rab9 prom act: inconclusive; Luc counter: -3%

Results for O=C(CNc1ccc2ccccc2c1)N/N=C/c1ccc(C(=O)O)cc1 ?
NPC1 prom act: 8%; FLuc modulator: 27µM*; ELG1 genotoxic: 3%; SMN2 splice enh: 12%; Rab9 prom act: 2%; Luc counter: 1%

How did Cc1c(S(=O)(=O)NC2CCCCCC2)c(=O)n(C)c(=O)n1C do in these assays?
NPC1 prom act: 1%; FLuc modulator: -1%; ELG1 genotoxic: 4%; Rab9 prom act: -3%

What do the screens show for `COc1ccc(NC(=O)C/C(C)=N/NC(=O)c2ccco2)c([N+](=O)[O-])c1`?
NPC1 prom act: 0%; FLuc modulator: -3%; ELG1 genotoxic: -15%; Rab9 prom act: -2%

How did Cc1ccc(-c2cc(=O)c3ccccc3[nH]2)cc1 do in these assays?
NPC1 prom act: 19%; FLuc modulator: 19µM*; ELG1 genotoxic: 10%; SMN2 splice enh: 12%; Rab9 prom act: inconclusive; Luc counter: 0%[39.9 µM]

Results for COC(=O)c1sccc1NC(=O)Nc1ccc(C)cc1 ?
NPC1 prom act: 1%; FLuc modulator: 1.7µM*; ELG1 genotoxic: inconclusive; Rab9 prom act: -1%

How did Cc1c(NC(=S)N2CCN(c3ccc(F)cc3)CC2)c(=O)n(-c2ccccc2)n1C do in these assays?
NPC1 prom act: -2%; FLuc modulator: -2%; ELG1 genotoxic: -2%; SMN2 splice enh: -2%; Rab9 prom act: -1%; Luc counter: 0%

What do the screens show for `CCN1CCN(C(=O)CN2C(=O)c3ccccc3S2(=O)=O)CC1`?
NPC1 prom act: inconclusive; FLuc modulator: inconclusive; ELG1 genotoxic: inconclusive; Rab9 prom act: 2.5µM*

Results for O=C(NCc1ccccc1F)C(=O)NCC(c1cccs1)S(=O)(=O)c1cccs1 (stereo not drawn) ?
FLuc modulator: -7%

What do the screens show for `O=C(NC(=S)Nc1ccc(CN2CCOCC2)cc1)c1ccc2c(c1)OCCO2`?
NPC1 prom act: inconclusive; FLuc modulator: 17µM*; ELG1 genotoxic: -5%; Rab9 prom act: 23%

Results for CSc1nc2nc(-c3ccccc3)cc(=O)n2[nH]1 ?
NPC1 prom act: 19%; FLuc modulator: 6.7µM*; ELG1 genotoxic: inconclusive; SMN2 splice enh: inconclusive; Rab9 prom act: 1%; Luc counter: -13%

How did Cc1nc2nc(-c3cccnc3)[nH]n2c(=O)c1C do in these assays?
NPC1 prom act: 2%; FLuc modulator: inconclusive; ELG1 genotoxic: 14%; SMN2 splice enh: -12%; Rab9 prom act: -2%; Luc counter: -9%

What do the screens show for `Cn1cc(Br)c(C(=O)Nc2sc3c(c2C(N)=O)CCCC3)n1`?
NPC1 prom act: 7%; FLuc modulator: 3µM*; ELG1 genotoxic: 11%; Rab9 prom act: inconclusive

Results for Cc1cc2c(cc1Cl)C(c1ccc3c(c1)OCO3)CC(=O)O2 (stereo not drawn) ?
Luc counter: 1%[39.9 µM]

How did O=C(CCC1CCCN(C(=O)c2cccc(F)c2)C1)N1CCN(c2ccccn2)CC1 (stereo not drawn) do in these assays?
NPC1 prom act: -1%; FLuc modulator: 5%; ELG1 genotoxic: -12%; Rab9 prom act: 0%

What do the screens show for `Cc1ccc(F)cc1NC(=O)CCc1c(C)nn(-c2ccc(N3CCCC3)nn2)c1C`?
FLuc modulator: -17%

How did CCCS(=O)(=O)Nc1cccc(-c2ccc3nnc(C)n3n2)c1 do in these assays?
NPC1 prom act: -9%; FLuc modulator: 1%; ELG1 genotoxic: inconclusive; SMN2 splice enh: 16µM*; Rab9 prom act: -1%; Luc counter: 0%

How did C/C(=N\Nc1nccnc1Cl)c1ccc(O)cc1 do in these assays?
NPC1 prom act: 17%; FLuc modulator: inconclusive; ELG1 genotoxic: 12%; Rab9 prom act: 15%

How did COc1ccc(OC)c(NC(=O)CSc2nc3ccccc3c(=O)n2CCNC(C)=O)c1 do in these assays?
NPC1 prom act: -2%; FLuc modulator: -1%; ELG1 genotoxic: 0%; SMN2 splice enh: -5%; Rab9 prom act: -2%; Luc counter: 1%

What do the screens show for `O=C(N/N=C/c1cn(-c2cccs2)nc1-c1ccccc1)c1ccc(O)cc1`?
NPC1 prom act: 7%; FLuc modulator: 4.3µM*; ELG1 genotoxic: -19%; SMN2 splice enh: inconclusive; Rab9 prom act: 4%; Luc counter: -20%

What do the screens show for `COC(=O)c1cccc(NC(=O)c2cc3sccc3n2C)c1`?
NPC1 prom act: 1.3µM*; FLuc modulator: 15µM*; ELG1 genotoxic: inconclusive; SMN2 splice enh: 11µM*; Rab9 prom act: 1.8µM*; Luc counter: 1%

How did COc1ccc(/C=N/NC(=O)c2ccncc2)c(OC)c1 do in these assays?
NPC1 prom act: -1%; FLuc modulator: inconclusive; ELG1 genotoxic: -2%; Rab9 prom act: 3%

How did O=C(CN1CCc2cc3c(cc2C1)OCCCO3)Nc1cccc(Br)c1 do in these assays?
NPC1 prom act: 0%; FLuc modulator: -2%; ELG1 genotoxic: -2%; Rab9 prom act: 0%

How did Cn1c(COc2ccccc2)nnc1SCC(=O)Nc1ccc(N2CCOCC2)cc1 do in these assays?
NPC1 prom act: 10%; FLuc modulator: inconclusive; ELG1 genotoxic: 13%; Rab9 prom act: 2%

Results for O=C(Cc1ccc(F)cc1)N/N=C/c1ccc(-c2ccc(Cl)c(C(=O)O)c2)o1 ?
NPC1 prom act: -1%; FLuc modulator: inconclusive; ELG1 genotoxic: -1%; SMN2 splice enh: 11%; Rab9 prom act: -2%; Luc counter: 5%
